Pol beta inh – qHTS Assay for Inhibitors of DNA Polymerase Beta; Pol beta primer extension/strand displacement, fluorescence kinetic; hit rate 1.3% among 340,000; AID 485314, 2010; Potency, µM (titrated, usually from 114 µM), hits mostly inhibitors; P06746
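Pol beta (10 nM) and compounds were preincubated 15 min at room temperature, then 50 nM substrate (final) started primer extension/strand displacement. Reads were taken at 0 and 10 min; concentration-response data were fitted to a four-parameter Hill equation.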
POLH inh – qHTS for Inhibitors of Polymerase Eta | hit rate 1.2% among 390,000 | Potency, µM (series often up to 114 µM), hits mostly inhibitors | DNA polymerase eta (Homo sapiens), Q9Y253 | AID 588591, 2011 | recombinant Pol eta, fluorescent DNA replication assay
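Pol eta at 10 nM preincubated with compounds 15 min at room temperature; reaction started with fluorescent substrate (50 nM final) and read kinetically at 0 and 10 min.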
FEN1 inh – qHTS Assay for the Inhibitors of Human Flap endonuclease 1 (FEN1). hit rate 0.35% among 390,000. Potency, µM (highest dose often 114 µM), hits mostly inhibitors. P39748. AID 588795, 2011. Recombinant FEN1 flap cleavage, fluorescence, 15 min; further: nearly all actives have a fitted effect of over 65% in size
Target sequence (P39748 whole entry, looked up): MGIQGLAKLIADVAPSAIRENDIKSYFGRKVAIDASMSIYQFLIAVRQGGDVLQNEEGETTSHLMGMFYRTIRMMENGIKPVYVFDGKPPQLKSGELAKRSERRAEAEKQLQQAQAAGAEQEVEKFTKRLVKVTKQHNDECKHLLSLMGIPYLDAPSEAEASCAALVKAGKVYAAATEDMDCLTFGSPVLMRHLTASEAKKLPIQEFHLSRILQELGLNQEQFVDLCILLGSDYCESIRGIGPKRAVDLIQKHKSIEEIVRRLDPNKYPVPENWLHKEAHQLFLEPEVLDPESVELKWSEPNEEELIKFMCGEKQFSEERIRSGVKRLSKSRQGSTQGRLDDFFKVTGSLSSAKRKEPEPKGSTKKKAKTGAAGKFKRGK
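Read-out was taken twice, immediately and after 15 min, following addition of 50 nM substrate to 10 nM FEN1 that had sat with test compound for 15 min at room temperature. Curves came from a four-parameter Hill model.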
TDP1 block – qHTS Assay for Inhibitors of Tyrosyl-DNA Phosphodiesterase (TDP1). Tyrosyl-DNA phosphodiesterase 1 (Homo sapiens), Q9NUW8. Potency, µM (series often up to 130 µM), actives largely listed as inhibitors. recombinant TDP1, AlphaScreen DNA substrate cleavage. hit rate 0.28% among 350,000; further: nearly all actives have a fitted effect of over 40% in size
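Steps: enzyme plus compound, 15 min RT; add biotin/phosphotyrosine-FITC oligonucleotide (15 nM final), react 5 min; add donor/acceptor beads (10 ug/ml final), 10 min; read AlphaScreen. Tdp1 at 1 nM final.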
POLI inh – qHTS for Inhibitors of Polymerase Iota; Pol iota fluorescent replication assay, 10 min; Potency, µM (doses to about 115 µM), most hits filed as inhibitors; hit rate 1% among 390,000
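Pol iota at 10 nM preincubated 15 min with compounds at room temperature; reaction started with fluorescent substrate, 50 nM final. Fluorescence read kinetically at 0 and 10 min; buffer-only wells as negative control.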
POLK inh – qHTS for Inhibitors of Polymerase Kappa. Potency, µM (top dose mostly 107 µM), usual class: inhibitors. AID 588579, 2011. purified Pol kappa, fluorescent DNA synthesis assay, 10 min. hit rate 0.53% among 400,000. DNA polymerase kappa (Homo sapiens), Q9UBT6
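10 nM Pol kappa was preincubated with compounds for 15 min at room temperature. Reaction started with 50 nM (final) substrate. Fluorescence read kinetically at 0 and 10 min.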
A number is an active result; n = inactive; u = inconclusive; x = not tested or not shown; ! = not confirmed by another sample; [ ] = remark or other dose. Compounds with a hit are over-represented: about 2.4% of the library has one in this group of screens. The call rests on the fitted dose curve; in most records, active means well fitted curve in the direction sought with a large enough effect; inconclusive means small, poorly fitted or top-dose-only effect, or another doubt; inactive means no such curve, though single readings can be large; an effect the other way counts as inactive or inconclusive.

SMILES	Pol beta inh	POLH inh	FEN1 inh	TDP1 block	POLI inh	POLK inh
Cc1c(OCC(=O)N[C@@H](Cc2c[nH]c3ccccc23)C(=O)O)ccc2c1oc(=O)c1ccccc12	n	79.4µM	u	x	n	n
COc1cccc(Nc2nc3c(S(=O)(=O)c4cc(C)ccc4C)nnn3c3ccsc23)c1	n	n	n	n	n	n
C=C(C)C1CCC2(C(=O)O)CCC3(C)C(CCC4C5(C)C(C=O)C(O)C(C)(C)C5CCC43C)C12 (stereo unspecified)	n	79µM	n	x	n	n
CCOc1ccc(NC(=O)CC2Nc3cccc4cccc(c34)NC2=O)cc1 (stereo unspecified)	n	n	u	n	5µM	u
O=C1N/C(=C/c2cccn2-c2ccccc2)C(=O)N1Cc1ccc(F)cc1	n	n	n	n	n	n
Cc1cc(SCC(=O)N/N=C/c2ccc(O)c(O)c2O)c(C)cc1Br	u	u	39.8µM	n	u	u
CCCNC(=O)c1ccc(Cn2cc(C(F)(F)F)ccc2=O)cc1	n	n	n	n	89.1µM	n
O=C(NO)c1ccccc1O	n	n	n	n	n	n
CCOC(=O)CNC(=O)C1CCCCC1	x	x	n	n	n	n
O=[N+]([O-])c1cccc(-c2ccc(/C=N/NC(=S)Nc3ccccc3)o2)c1	n	n	n	n	n	n
COc1ccc2cc3cc(C(=O)NCc4ccco4)oc3nc2c1	22µM	16µM	u	50µM	u	u
Cc1cc(C)n2[nH]c(=O)c(N=Nc3ccccc3)c2n1	n	n	n	n	n	n
CCOc1ccc(NS(=O)(=O)c2ccc3[nH]cc(C(=O)N(CC)CC)c(=O)c3c2)cc1	n	20µM	n	n	u	n
COc1ccc(-c2csc(NC(=S)NC(=O)c3cccs3)n2)cc1OC	u	20µM	n	n	u	n
Cc1ccc(NC(=O)Cn2c(O)c(N=NC(N)=O)c3ccccc32)cc1	n	n	n	n	n	n
COC(=O)c1c(C)sc(-c2c(-c3ccc4c(c3)OCCO4)[nH]c3[nH]c(=O)[nH]c(=O)c23)c1O	40µM	x	n	n	u	u
O=C(Nc1ccc(F)cc1F)c1cc2ccc3cccnc3c2[nH]1	18µM	n	n	n	u	n
Cc1ccc(S(=O)(=O)N(CC(O)Cn2c3ccccc3c3ccccc32)c2cccc(C(=O)N(C)C)c2)cc1 (stereo unspecified)	n	n	89.1µM	x	89.1µM	79.4µM
C(=C\c1ccnc2ccccc12)/c1ccc(N2CCN(c3ccc(/C=C/c4ccnc5ccccc45)cc3)CC2)cc1	x	x	n	x	n	n
Cc1nc2ccn(Cc3ccco3)c(=O)c2cc1C(=O)Nc1ccc(F)cc1	n	n	n	n	n	n
COc1ccc(CC(=O)NC(c2ccccc2)c2ccc(C)cc2)c(OC)c1 (stereo unspecified)	n	n	n	x	n	n
C#CCOCCOCCOCCNc1nc(N2CCN(C(=O)Cn3cc(CCCCN)nn3)CC2)nc(N2CCN(C(=O)Cn3cc(CCCN=C(N)N)nn3)CC2)n1	x	n	n	n	35µM	u
CCc1ccc(OCC(=O)NC(=S)Nc2ccc(C)cc2C)c(Br)c1	n	n	n	n	79µM	n
C=CC(C)(C)c1[nH]c2ccccc2c1C1=C(O)C(=O)C(c2c[nH]c3c(CC=C(C)C)cccc23)=C(O)C1=O	x	x	x	u	x	1.41µM
CC(=O)N(C1=C(N)C(=O)c2ccccc2C1=O)C(C)C	n	n	n	n	n	n
SMILES	Pol beta inh	POLH inh	FEN1 inh	TDP1 block	POLI inh	POLK inh
O=C(N/N=C/c1ccc(Cl)cc1Cl)c1ccc(-n2cnnn2)cc1	x	n	n	n	n	n
COc1ccccc1C(=O)N/N=C/C(C)=C/c1ccccc1	u	n	n	x	n	n
COc1cccc(C(=O)Nc2nc(-c3nnn(-c4cccc(Cl)c4C)c3C)ns2)c1	n	n	n	n	n	n
Cc1nn2c(=O)cc(COC(=O)Cc3ccccc3)nc2s1	n	n	n	n	n	n
O=S(c1ccccc1O)S(=O)c1ccccc1O (stereo unspecified)	x	22µM	u	x	13µM	u
O=C1NC(=S)S/C1=C\c1ccc(SCc2ccco2)o1	2.2µM	1.6µM	u	x	u	1.8µM
Nc1cc([N+](=O)[O-])cc(N)c1N	x	x	n	x	n	n
CCCc1cc2c(-c3ccccc3)cc(=O)oc2cc1OCc1ccc(C(=O)O)o1	u	79.4µM	n	n	n	n
COc1ccc(CNc2ccccc2)cc1Br	n	n	n	n	n	n
CCC1=NN2C(=N)/C(=C/c3ccc(OS(=O)(=O)c4ccccc4)c(OC)c3)C(=O)N=C2S1	n	u	n	n	u	n
O=C(Cn1ncn2c(cc3ccccc32)c1=O)NCc1ccco1	50µM	89µM	n	n	u	n
CCN(CC)CCn1c2ccccc2c2nc3ccccc3nc21	u	n	25µM	x	u	u
S=c1[nH]nc(-c2ccc(Cl)cc2)n1/N=C/c1ccco1	n	n	n	n	n	n
O=C(CN1C(=O)C2(SCC(=O)N2c2cccc(F)c2)c2ccccc21)NCc1ccccc1Cl (stereo unspecified)	n	n	n	n	n	n
N#CN1CCC(NS(=O)(=O)c2ccc(F)cc2)CC1	x	x	x	n	x	x
C[C@@H]1OC(OC2CC[C@@]3(C)C(CC[C@@]4(C)C3CC=C3C5CC(C)(C)CC[C@]5(C(=O)OC5OCC(O)[C@@H](O)[C@@H]5OC5O[C@@H](C)[C@H](O[C@H]6OC(CO)C(O)C(O)C6O)C(O)C5O)C(O)C[C@@]34C)C2(C)C)C(O)C(O)[C@H]1OC1OCC(O)C(O)[C@H]1O (stereo partly specified)	x	x	x	x	x	25µM
N#Cc1ccc(NC(=O)CSc2nc3[nH]c(=O)cc(O)c3s2)cc1	x	u	n	n	u	u
CCCCOc1ccc(S(=O)(=O)Nc2ccc(-c3ccc(N4CCC(C)CC4)nn3)cc2)cc1	n	n	n	n	n	n
CCOc1ccccc1CNC(=O)c1cc2c(=O)n(Cc3ccccc3)ccc2nc1C	25µM	n	n	n	u	n
CC1=NN(c2ccccc2)C(=O)/C1=C/C=C/c1ccccc1	n	16µM	n	n	n	n
O=C(NNC(=O)c1cccs1)c1ccc(F)cc1	n	n	n	n	n	n
Cc1ccc2nc(-c3ccc(-c4ccccn4)s3)cn2c1	40µM	n	n	x	u	n
O=C1NC(=S)S/C1=C\c1cc2ccccc2nc1N1CCCCC1	u	40µM	n	n	n	n

Assay outcomes as filed in PubChem BioAssay.
